“And” between values parts separate entries of the source, which are not always exact repeats. Identical values can stand only once. Results filed as inconclusive are left out. Entries that show only a call come without a potency. A structure can be active in one record and inactive in another. The source made the active and inactive calls. Calls follow the shape of the dose curve; as a rule, active = well fitted curve in the direction sought with a large enough effect in the repeat runs; inconclusive = weak or mixed curves; inactive = no such curve, though single readings can be large; an effect the other way counts as inactive or inconclusive.
Key:
[1] = Caspase-3/7 induction in HepG2 cells by small molecules, qHTS assay (AID 1346978); details: HepG2 caspase-3/7 activation, Caspase-Glo luminescence, 17 h; series mostly up to 92.4 µM; also: nearly all actives have a fitted effect of over 15% in size
Method in brief: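 Wild-type HepG2 cells, 2,000/well, settled 5 hr at 37 C and 5% CO2, then compound-treated for 17 hr; caspase-3/7 activity read by luminescent Caspase-Glo 3/7 after 30 min at room temperature.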

[2] = Caspase-3/7 induction in CHO-K1 cells by small molecules, qHTS cell viability counter screen (AID 1346979); details: CellTiter-Fluor fluorescence, 17 h; series mostly up to 92.4 µM; also: nearly all actives have a fitted effect of over 35% in size; also: potency is read from the fitted curve at half-maximal effect
Method in brief: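 CellTiter-Fluor viability check, qHTS format: wild-type CHO-K1, 16hr compound treatment, 1hr reagent incubation, fluorescence read.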

[3] = Caspase-3/7 induction in CHO-K1 cells by small molecules, qHTS assay (AID 1346980); details: CHO-K1 caspase-3/7 induction, Caspase-Glo luminescence, 17 h; series mostly up to 92.4 µM; also: nearly all actives have a fitted effect of over 15% in size
Method in brief: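 Wild-type CHO-K1 cells exposed to compounds for 17hr at 37 C, 5% CO2. Caspase-3/7 activity then measured by Caspase-Glo 3/7 luminescence after 30min at room temperature.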

[4] = target: Nuclear receptor subfamily 1 group I member 2 (Homo sapiens) (UniProt O75469); assay: Human pregnane X receptor (PXR) small molecule agonists, qHTS assay (AID 1346982); details: PXR-Luc HepG2, CYP3A4 luciferase reporter, 24 h; series mostly up to 92.4 µM; also: nearly all actives have a fitted effect of over 35% in size; also: potency is read from the fitted curve at half-maximal effect
Method in brief: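 HepG2 PXR-Luc reporter line, 5% charcoal-stripped FBS; 5 hr pre-incubation, compound (DMSO) 24 hr at 37 C/5% CO2; ONE-Glo 30 min RT; luminescence read-out.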

[5] = target: Nuclear receptor subfamily 1 group I member 2 (Rattus norvegicus) (UniProt Q9R1A7); assay: Rat pregnane X receptor (rPXR) activation by small molecules, qHTS assay (AID 1346983); details: rPXR luciferase reporter cells, One-Glo luminescence, 24 h; max activation: stronger effect = higher value; also: nearly all actives have a fitted effect of over 20% in size; also: potency is read from the fitted curve at half-maximal effect
Method in brief: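 Cell-based rPXR activation assay: rPXR cells, 2,000 per well, rested 5hr at 37 C, then exposed to compounds in DMSO for 24 hr at 37 C. Luciferase activity read by One-Glo luminescence after 30 min at room temperature.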

[6] = target: Nuclear receptor subfamily 1 group I member 2 (Homo sapiens) (UniProt O75469); assay: CYP3A4 induction through human pregnane X receptor (PXR) by small molecules, qHTS assay (AID 1346984); details: DPX-2 HepG2 PXR, CYP3A4-luciferin luminescence, 24 h; series mostly up to 46.1 µM; also: nearly all actives have a fitted effect of over 40% in size
Method in brief: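 HepG2-derived DPX-2 line carrying PXR plus a CYP3A4-promoter luciferase reporter; cells plated 5 hr, compound-exposed 24 hr at 37C. CYP3A4 activity probed with 3uM (final) Luciferin-IPA for 3hr, then luciferase read after One-Glo.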

[7] = target: Nuclear receptor subfamily 1 group I member 2 (Homo sapiens) (UniProt O75469); assay: Human pregnane X receptor (PXR) activation by small molecules, qHTS assay (AID 1346985); details: DPX-2 HepG2 CYP3A4-luciferase, 24 h; series mostly up to 38.3 µM; also: nearly all actives have a fitted effect of over 40% in size; also: potency is read from the fitted curve at half-maximal effect
Method in brief: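 DPX-2 cells (HepG2 co-transfected with a PXR response element and a CYP3A4-promoter luciferase construct) were seeded at 2,000 per well, rested 5 hr at 37C, then exposed to DMSO-dissolved compounds for 24 hr. Activation was read as luciferase luminescence.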

[8] = target: Cytochrome P450 2D6 (Homo sapiens) (UniProt P10635); assay: Cytochrome P450 Family 2 Subfamily D Member 6 (CYP2D6) small molecule antagonists: luciferase reporter qHTS assay (AID 1671196); details: P450-Glo CYP2D6 enzyme assay, luciferin luminescence, 1 h; series mostly up to 115 µM; also: nearly all actives have a fitted effect of over 50% in size; also: potency is read from the fitted curve at half-maximal effect
Method in brief: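 Luminogenic proluciferin substrate, CYP2D6 enzyme; 10 min RT preincubation with compound, NADPH regeneration system added, 1 h RT. Stop/detection reagent, 20 min RT, luminescence read (RLU). Signal proportional to CYP activity.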

[9] = Caspase-3/7 induction in HepG2 cells by small molecules, qHTS cell viability counter screen (AID 1346981); details: CellTiter-Fluor fluorescence, 17 h; series mostly up to 92.4 µM; also: nearly all actives have a fitted effect of over 30% in size; also: potency is read from the fitted curve at half-maximal effect
Method in brief: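 Fluorescence read-out of live-cell protease activity (CellTiter-Fluor) after 1 hr with reagent. This was measured in the same wells as the caspase-3/7 luminescence, on HepG2 cells exposed to DMSO-dissolved compounds for 16 hr at 37 C.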

Chain of Nuclear receptor subfamily 1 group I member 2 (Rattus norvegicus) (Q9R1A7 whole entry, looked up): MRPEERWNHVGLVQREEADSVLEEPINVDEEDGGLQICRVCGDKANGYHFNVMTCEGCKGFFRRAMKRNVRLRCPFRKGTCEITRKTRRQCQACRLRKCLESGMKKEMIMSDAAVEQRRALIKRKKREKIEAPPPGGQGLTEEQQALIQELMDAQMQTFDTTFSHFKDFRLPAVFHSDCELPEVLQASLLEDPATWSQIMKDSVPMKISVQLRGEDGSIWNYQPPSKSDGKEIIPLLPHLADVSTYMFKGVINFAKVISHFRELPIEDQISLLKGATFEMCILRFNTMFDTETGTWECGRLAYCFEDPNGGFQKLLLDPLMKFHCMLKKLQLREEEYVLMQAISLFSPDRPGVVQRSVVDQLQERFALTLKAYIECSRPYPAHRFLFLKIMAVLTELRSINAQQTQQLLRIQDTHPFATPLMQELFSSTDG
Chain of Nuclear receptor subfamily 1 group I member 2 (Homo sapiens) (O75469 whole entry, looked up): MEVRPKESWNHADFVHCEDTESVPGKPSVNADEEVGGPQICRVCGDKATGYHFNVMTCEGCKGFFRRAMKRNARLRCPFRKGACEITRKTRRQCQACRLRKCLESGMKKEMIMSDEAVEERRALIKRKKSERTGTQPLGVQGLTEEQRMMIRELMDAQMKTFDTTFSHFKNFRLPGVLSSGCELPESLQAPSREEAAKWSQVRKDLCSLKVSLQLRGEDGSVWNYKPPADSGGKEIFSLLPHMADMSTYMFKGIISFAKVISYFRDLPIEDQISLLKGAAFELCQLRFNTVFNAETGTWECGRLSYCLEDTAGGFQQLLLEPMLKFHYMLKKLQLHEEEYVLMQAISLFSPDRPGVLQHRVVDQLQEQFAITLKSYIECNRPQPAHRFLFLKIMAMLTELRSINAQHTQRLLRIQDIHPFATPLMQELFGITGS
Chain of Cytochrome P450 2D6 (Homo sapiens) (P10635 whole entry, looked up): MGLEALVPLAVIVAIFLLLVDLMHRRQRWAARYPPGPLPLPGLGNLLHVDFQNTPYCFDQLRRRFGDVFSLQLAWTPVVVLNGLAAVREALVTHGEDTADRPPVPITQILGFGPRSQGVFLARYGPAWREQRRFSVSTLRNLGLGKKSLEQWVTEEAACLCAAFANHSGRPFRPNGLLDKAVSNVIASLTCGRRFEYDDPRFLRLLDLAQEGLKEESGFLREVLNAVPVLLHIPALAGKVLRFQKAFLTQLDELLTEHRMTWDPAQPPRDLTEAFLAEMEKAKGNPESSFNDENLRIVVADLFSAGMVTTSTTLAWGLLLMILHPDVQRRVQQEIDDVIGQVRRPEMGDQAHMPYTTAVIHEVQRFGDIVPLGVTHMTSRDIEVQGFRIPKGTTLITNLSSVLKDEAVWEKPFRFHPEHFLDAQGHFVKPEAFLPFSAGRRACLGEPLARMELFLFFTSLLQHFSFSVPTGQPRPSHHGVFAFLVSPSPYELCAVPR

Row | Compound | Potency [1] | Potency [2] | Potency [3] | Potency [4] | max activation [5] | Potency [6] | Potency [7] | Potency [8] | Potency [9] | Potency [5]
1 | CC/C=C\C/C=C\C/C=C\CCCCCCCC(=O)O | inactive | inactive and 61.1 µM (active) | inactive | inactive and 61.1 µM (active) | -1.32% (inactive) | inactive | inactive | 19.8 µM (active) |  | 
2 | ClC/C=C/CCl | inactive | inactive | inactive | inactive |  |  |  | 62.8 µM (active) and inactive | inactive | 
3 | FC(F)(F)C(Cl)Br (stereo not given) | inactive | inactive | inactive | inactive | -0.375% (inactive) | inactive | inactive | inactive | inactive | 
4 | O=C1OC2(c3ccccc31)c1cc(I)c(O)c(I)c1Oc1c2cc(I)c(O)c1I | inactive | 10.5 µM (active) [middle of 4 runs] | inactive |  |  |  |  | 28.3 µM (active) and 36 µM (active) | 13.3 µM (active) [middle of 4 runs] | 
5 | COc1ccc2nc(N)sc2c1 | inactive | inactive | inactive | 48.6 µM (active) and 21.7 µM (active) |  |  |  | 10 µM (active) and 63.3 µM (active) | inactive | 
6 | C[C@]12C=CC(=O)C=C1CC[C@H]1[C@@H]3C[C@@H](O)[C@](O)(C(=O)CO)[C@@]3(C)C[C@H](O)[C@@]12F | inactive | inactive | inactive | inactive | -5.29% (inactive) | inactive | inactive | inactive |  | 
7 | c1ccc2c(c1)ccc1ncccc12 | inactive | inactive | inactive | 60.7 µM (active) and 61.1 µM (active) |  |  |  | 7.91 µM (active) | inactive | 
8 | CC(C)[N+](C)(CCOC(=O)C1c2ccccc2Oc2ccccc21)C(C)C | inactive | inactive | inactive | inactive | 0.826% (inactive) | inactive | inactive | 100 nM (active) and 195 nM (active) | inactive | 
9 | CC1=CC(C)(C)Nc2ccccc21 | inactive | inactive | inactive | 8.41 µM (active) |  |  |  | inactive | inactive | 
10 | COc1ccc(-c2coc3cc(O)cc(O)c3c2=O)cc1 | inactive | 69.1 µM (active) | inactive |  |  |  |  | 45.2 µM (active) |  | 
11 | C=CC(C)(O)CCC=C(C)C (stereo not given) | inactive | inactive | inactive |  |  |  |  | inactive | inactive | 
12 | CC1(C)O[C@@H]2C[C@H]3[C@@H]4C[C@H](F)C5=CC(=O)C=C[C@]5(C)[C@@]4(F)[C@@H](O)C[C@]3(C)[C@]2(C(=O)CO)O1 | inactive | inactive | inactive |  |  |  | 15.8 µM (active) | inactive | inactive | 11.2 µM (active)
13 | OC[C@H]1O[C@@H]2O[C@H]3[C@H](O)[C@@H](O)[C@@H](O[C@H]4[C@H](O)[C@@H](O)[C@@H](O[C@H]5[C@H](O)[C@@H](O)[C@@H](O[C@H]6[C@H](O)[C@@H](O)[C@@H](O[C@H]7[C@H](O)[C@@H](O)[C@@H](O[C@H]1[C@H](O)[C@H]2O)O[C@@H]7CO)O[C@@H]6CO)O[C@@H]5CO)O[C@@H]4CO)O[C@@H]3CO | inactive | inactive | inactive |  | -2.41% (inactive) | inactive | inactive | inactive |  | 
14 | CCCOCCO | inactive | inactive | inactive | inactive |  |  |  | inactive | inactive | 
15 | C[C@]12CC[C@@H]3c4ccc(O)cc4CC[C@H]3[C@@H]1CC[C@@H]2O |  | 61 µM (active) and 61.1 µM (active) | inactive |  | -1.66% (inactive) |  |  | 8.92 µM (active) and inactive | inactive | 
16 | Oc1ccc(C(c2ccc(O)cc2)C(Cl)(Cl)Cl)cc1 | inactive | 54.5 µM (active) | inactive | inactive and 61.1 µM (active) |  |  |  | inactive |  | 
17 | NC[C@H](O)c1ccc(O)c(O)c1 | inactive | inactive | inactive | inactive | -0.838% (inactive) | inactive | inactive | inactive |  | 

Source: PubChem BioAssay (Tox21)
